# A selection: hits, their analogues and other compounds. The true share with any hit is near 21%.
# Shiga toxin inh: inhibitors of Shiga toxin in Vero cells. 290,000 tested, 9.2% active. inhibition, % at 38.7 µM. Vero cells, Shiga toxin protein synthesis inhibition reporter; in the data active = inhibition mostly above about 28%, no sharp cut-off; inactive = mostly below about 43%; also: 0% is about no effect
# NS1 function inh: blocks influenza NS1 protein function. Potency, µM (series often up to 46.1 µM), for the others: at the highest dose activity, positive = more growth. AID 2326. 270,000 tested, 0.4% active; calls by dose curve; also: potency is read from the fitted curve at half-maximal effect; actives are rising curves; nearly all actives have a fitted effect of over 50% in size
#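 A cell-based growth assay was used: compounds that relieve NS1-induced slow growth of budding yeast raise OD600. Assay medium was yeast nitrogen base with ammonium sulphate and -URA supplement, pH 6.0, with 2% galactose.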
# Pf growth 48h: inhibits P. falciparum growth in the first generation, 48 h; P. falciparum luciferase growth in erythrocytes, 48 h; Potency, µM (titrated, usually from 28.7 µM), without a hit: at the highest dose activity change, negative = inhibition, most hits filed as inhibitors; 310,000 tested, 5.9% active; AID 504832; also: potency is read from the fitted curve at half-maximal effect; % is scaled to controls: 0 for no effect and ±100 for the full control effect
#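 Compounds are pin-transferred into medium, infected erythrocytes (2% hematocrit, 0.1% parasitemia final) are added, and plates sit one parasite generation at 37 C in 5% CO2. Detection reagent is then added and luminescence measured.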
# Cycloheximide cs: counter-screen for Shiga toxin inhibitors: cycloheximide protein synthesis inhibition. cell reporter, cycloheximide protein synthesis inhibition counterscreen. max response, %. 300,000 tested, 12% active. AID 2314; in the data active = max response mostly above about 13%, no sharp cut-off; inactive = mostly below about 14%; also: read at 38.3 µM for the half of the compounds with a filed dose; 0% is about no effect
# Pf growth 96h: inhibits malaria parasite growth, 96 h | P. falciparum luciferase reporter growth, 96 h | 320,000 tested, 6.9% active | AID 504834 | Potency, µM (highest dose often 28.7 µM), inactives show at the top dose activity change, negative = inhibition, most hits filed as inhibitors; also: potency is read from the fitted curve at half-maximal effect; % is scaled to controls: 0 for no effect and ±100 for the full control effect
#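 Luminescence readout: decreased luciferase signal marks inhibited growth of reporter-expressing P. falciparum in infected red cells (2% hematocrit, 0.05% parasitemia final), exposed to compound two generations (96 h, 37 C, 5% CO2).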
# Sm TGR inh: inhibitors of Schistosoma mansoni thioredoxin glutathione reductase | 360,000 tested, 3% active | purified TGR, DTNB reduction, TNB absorbance 405 nm | Potency, µM (series often up to 114 µM), for inactives: top-dose activity change, negative = inhibition, usual class: inhibitors | Q962Y6; also: potency is read from the fitted curve at half-maximal effect; % is scaled to controls: 0 for no effect and ±100 for the full control effect; nearly all actives have a fitted effect of over 60% in size
#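 Kinetic colorimetric format: TGR-catalysed, NADPH-driven DTNB reduction monitored via TNB absorbance. Enzyme dispensed at 20 nM; compound exposure 15 min at room temperature before reaction start.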
# * marks the source's active call; other numbers are inactive results; i = inactive; ? = inconclusive; . = no result shown; ! = not confirmed by another sample; [ ] = another dose, or the depositor's remark. Unless noted, calls follow the shape of the dose curve; as a rule, active = well fitted curve in the direction sought with a large enough effect; inconclusive = small, poorly fitted or top-dose-only effect, or another doubt; inactive = no such curve, though single readings can be large; an effect the other way counts as inactive or inconclusive.
SMILES,Shiga toxin inh,NS1 function inh,Pf growth 48h,Cycloheximide cs,Pf growth 96h,Sm TGR inh
CCOC(=O)N1CCN(c2nc(-c3ccc(F)cc3)cs2)CC1,48*,-12%,13%,23*,92%,9%
Cc1cc(C)c2c(CC(=O)N(Cc3ccc(Cl)cc3)Cc3ccco3)coc2c1,.,.,.,.,.,-12%
O=C(CSc1ccccc1Cl)c1ccco1,49,-3%,52%,26*,37%,45µM*
Cc1ccc(C(=O)NCCCNC(=O)COc2ccc(Cl)cc2)cn1,-4,-6%,-11%,-6,44%,0%
COC(=O)c1ccc2c(=O)n(Cc3ccco3)c(SCC(=O)Nc3ccccc3Cl)nc2c1,-14,10%,-4%,-3,?,2%
COc1ccccc1Nc1nnc(SCC(=O)NC2CCCC2)s1,.,.,12µM*,.,9.3µM*,-5%
Cc1ccc(NC(=O)c2c(-c3ccccc3Cl)noc2C)nc1,8,-7%,13%,-1,15%,1%
Cc1cc(Cl)ccc1OCC(=O)NC(=S)Nc1ccc(Cl)cn1,-5,16%,3%,-2,?,8%
COC(=O)c1ccccc1NC(=O)CN1CCCCCC1,.,-8%,-1%,-1,-7%,-16%
Cc1ccc(S(=O)(=O)NC(=O)COc2ccc([N+](=O)[O-])cc2)cc1,-8,5%,-18%,-1,32%,0%
Cc1ccc2onc(CC(=O)N3CCN(c4cccc(C)c4C)CC3)c2c1,.,.,.,.,.,-5%
Cc1ccc(C(=O)N2N=C3c4ccccc4S(=O)(=O)N3[C@H]2N(C)C)cc1,19,-2%,0%,-2,?,8%
COc1cc(NC(=O)C2CCN(C(=O)c3sc4nc[nH]c(=O)c4c3C)CC2)cc(OC)c1OC,.,.,.,.,.,1%
Clc1ccc(NCc2nnc3n2CCCCC3)cc1,-5,1%,12%,2,.,11%
N#C/C(=C/c1ccc([N+](=O)[O-])cc1)C(N)=O,-9,0%,0%,-3,8%,-35%
C=CCNc1nc(Cl)nc(Nc2ccc([N+](=O)[O-])cc2)n1,-7,.,16%,-1,2.3µM*,2%
CC(=O)Oc1ccc(C(=O)NCCc2ccccc2)cc1,36,.,364%,15*,5%,1%
CCOC(=O)Cn1nnnc1C(CC)N(Cc1cccs1)Cc1cc2ccc(OC)cc2[nH]c1=O (centres undefined),-19,-4%,0%,8.5*,?,-4%
O=C(c1cc2c(s1)CCCC2)N1CCC2(CC1)OCCO2,76*,-22%,33%,22*,.,-1%
O=S(=O)(NCCOCCNS(=O)(=O)c1ccccc1)c1ccccc1,-19,1%,31%,7,0%,-1%
CC(=O)Nc1ccc(NC(=O)C(C)OC(=O)C2(c3ccc(Cl)cc3)CCCC2)cc1 (centres undefined),-13,-14%,9.3µM*,-2,12µM*,-1%
COc1cnc(-c2ccccn2)nc1N(C)c1ccccc1,66*,-64%,0.93µM*,48*,0.93µM*,3%
CCOc1ccc(NC(=O)CN(c2ccc(OCC)cc2)S(=O)(=O)c2c(C)[nH]c(=O)[nH]c2=O)cc1,-8,.,-22%,1,7%,0%
COc1cc2c(cc1OC)CN(S(=O)(=O)/C=C/c1ccccc1)CC2,-8,-3%,?,-1,-19%,-6%
Clc1ccc(C2[C@H]3CN(Cc4ccc(-c5ccccc5)cc4)[C@H](c4ccccc4)C34CC2(c2cccnc2)C4)cn1 (some centres undefined),3,3%,3.3µM*,2,2.3µM*,?
SMILES,Shiga toxin inh,NS1 function inh,Pf growth 48h,Cycloheximide cs,Pf growth 96h,Sm TGR inh
Clc1cccc(C(c2ccc3nc[nH]c3c2)n2ccnc2)c1 (centres undefined),.,.,13µM*,.,5.4µM*,.
COCCNc1nc2nonc2nc1N1C[C@H]2CC[C@H]1C2,-13,0%,12%,1,10µM*,-2%
O=C(CNC(=O)c1ccc([N+](=O)[O-])cc1)N/N=C/c1c[nH]c2ccccc12,-11,0%,10%,-2,1%,4%
CC1CCCCN1Cc1c(O)ccc2c(=O)c(-c3ccc(Br)cc3)coc12 (centres undefined),23,-3%,7.4µM*,9,5.9µM*,9%
O=C(Cn1ncc2c3ccccc3n(Cc3ccc(F)cc3)c2c1=O)NCc1ccccn1,.,.,.,.,.,0%
COc1ccc(C(=O)OCC(=O)NCC2CCCO2)c(F)c1 (centres undefined),.,.,4%,.,9%,0%
CCOc1c2ccc(C(=O)NCc3ccc4c(c3)OCO4)cc2nn1CCOC,-19,-1%,?,11,?,4%
N#CC1=C(N)C(C#N)(C#N)[C@H](c2c(F)cccc2F)[C@H]2CC3(CC=C12)OCCO3,-3,?,5.2µM*,-2,79%,?
NC(=O)c1ccc(NC(=O)COC(=O)CCC(=O)c2ccc(Cl)cc2)cc1,-22,.,23%,1,22%,50µM*
C=CCOc1ccc(/C=C(\C#N)C(=O)Nc2ccccn2)cc1,-5,0%,32%,18,31%,2%
CC[N+]1(CC)CC2=Cc3c(ccc4ccccc34)C(C)C2C1 (centres undefined),-10,-4%,2.3µM*,-2,1.5µM*,-32%
CCOC(=O)Cc1nnc(Nc2ccc(C)cc2)c2ccccc12,29,18%,-6%,2,10µM*,9%
COC(=O)c1cc2oc(C)cc2n1CC(=O)N1CCCc2ccccc21,32,-9%,?,14,6.6µM*,-17%
Brc1cccc(-c2nnn3c2nc(N2CCCCC2)c2ccccc23)c1,.,.,.,.,.,4%
CCCN1C(=O)/C(=N\OCC(=O)NC23CC4CC(CC(C4)C2)C3)c2ccccc21,3,-9%,15µM*,-3,?,-5%
CCOc1cc(CNc2ccc3cn[nH]c3c2)ccc1OC,18,26%,.,2,13µM*,-4%
COC(=O)c1[nH]c2ccc(Cl)cc2c1NC(=O)CCN1CCN(C2CCCCC2)CC1,-8,-6%,12µM*,16,3.7µM*,-2%
COc1ccc(C(=O)Nc2ccc(N3CCN(C)CC3)cc2)cc1[N+](=O)[O-],11,.,2%,0,-26%,8%
Fc1ccc2c(Cl)c(-c3nnc(-c4cccs4)o3)sc2c1,78*,2%,215%,35*,27%,-29%
O=C(O)[C@H](/C=C\c1ccccc1)c1ccccc1,.,8%,.,.,.,.
C#CCOCCOCCOCCNc1nc(N2CCN(C(=O)CCCCCCCCCCNC(=O)[C@@H](CCSC)n3cc(CCO)nn3)CC2)nc(N2CCN(C(=O)CCCCCCCCCCNC(=O)[C@H](CCCN=C(N)N)n3cc(C[C@@H](C)CC)nn3)CC2)n1,.,.,3.3µM*,.,1.2µM*,5µM*
COc1ccccc1/C=C/C(=O)Nc1cccc(S(=O)(=O)NC2=NCCCCC2)c1,38,.,?,4,?,1%
CC1CC1c1ccc(/C=C(\C#N)C(=O)Nc2ccc(Cl)cc2)o1 (centres undefined),113*,-5%,134%,63*,106%,2%
CCn1c(=O)c2sccc2n2c(CCC(=O)Nc3ccc(OC)cc3OC)nnc12,.,.,.,.,.,11%
COc1ccc(C(=O)NC2CCN(CC(=O)Nc3c(C)cccc3C)CC2)cc1OC,.,2%,-21%,-2,10%,100µM*
CCn1c(=O)c(CCC(=O)N2CCN(c3ccccn3)CC2)c(C)c2c(C)nn(-c3cccc(C)c3)c21,-3,-2%,9.3µM*,0,?,-1%

# Screening data from PubChem BioAssay.
